In PubChem BioAssay (NCATS):
Where “and” joins values, the source holds several entries; their conditions need not be identical. Equal values may be shown once. Inconclusive results are not listed. A call without a number means that no potency is given here. Calls of active or inactive are those of the source. Calls come from the whole dose curve; as a rule, active = well fitted cell-killing curve with a large enough effect; inconclusive = small, poorly fitted or top-dose-only effect; inactive = flat fitted curve, though single readings scatter.

Assay: Cellular viability qHTS for adrenocortical cancer (ACC) cell line NCI-H295R (AID 1963990); note: nearly all actives have a fitted effect of over 60% in size
Details: CellTiter-Glo ATP luminescence, 48 h; series mostly up to 46.1 µM
Description: PI: Naris Nilubol, MD Surgical Oncology Program, National Cancer Institute (NCI) National Institute of Health (NIH), Bethesda, Maryland Adrenocortical cancer (ACC) is a rare malignancy with poor survival outcomes and few treatment options. Currently, mitotane is the only FDA-approved therapy for ACC. Although adjuvant radiation therapy is rarely utilized, it has the potential to improve survival in select cases. Through a quantitative high-throughput drug screen (qHTS), we identified auranofin (AF), a thioredoxin reductase (TXNRD) inhibitor, as a promising candidate drug. This study aims to evaluate whether AF can enhance the efficacy of radiation therapy in the treatment of ACC. Two human ACC cell lines, SW-13 and NCI-H295R, were screened using the National Center for Advancing Translational Sciences (NCATS) Pharmaceutical Collection (NPC) and the Mechanism Interrogation PlatE (MIPE) library (~4,991 compounds). CellTiter-Glo (Cat # G7570, Promega, Madison, WI) was utilized to measure cell viability. Described herein are the results of the corresponding viability assay.
PROTOCOL TABLE (as described by Inglese J, Shamu CE and Guy RK. 2007) SEQUENCE No. (e.g., 1, 2, 3, etc.); […] (e.g., Cells, Incubation, Reagent, etc.); VALUE; DESCRIPTION. 1; Cells; 5 uL; white, solid-bottom, 1536-well tissue-culture treated plates. 2; Time; overnight culture at 37C with 5% CO2. 3; Compounds and control; 23 nL; Kalypsis pin tool (Wako USA) equipped with a 1536-well pin head to transfer to the assay plates. 4; Time; 48 hours; 37C with 5% CO2. 5; Reagent; 4 uL; CellTiter-Glo luminescent substrate mix. 6; Time; 20 min at room temperature. 7; Detection; Luminescence; ViewLux plate reader NOTES (numbers refer to Sequence numbers above) 1. NCI-H295R cells were harvested from a T175 flask and resuspended in ITS-supplemented DMEM serum-free medium at a concentration of 300 000 cells/mL. Then 5 uL of resuspended cells were dispensed into each well of white, solid-bottom, 1536-well tissue-culture-treated plates using a multidrop combi dispenser. The plates were covered with stainless steel gasket lids. 2-3. The plates were cultured overnight at 37C with 5% CO2. Twenty-three nL of compounds (eight selected concentrations from the NPC / MIPE) or positive control (10 mM stock of bortezomib) in DMSO was transferred to each well of the assay plate using a pin tool (Kalypsys, San Diego, CA, USA). The final concentration of the compounds in the 5 uL assay volume ranged from 0.5 nM to 46 uM. 4-6. After 48 hours of incubation at 37C and 5% CO2, 4 uL of CellTilter-Glo luminescent substrate mix (Promega, Madison, WI, USA) was added to each well. Then the plates were incubated for 20 minutes at room temperature. 7. After incubation, luminescence was measured using a ViewLux plate reader (PerkinElmer, Waltham, MA, USA) with a clear filter was used to measure the number of metabolically competent cells. To determine compound activity in the qHTS assay, the titration-response data for each sample was plotted and modeled by a four-parameter logistic fit yielding IC50 and efficacy (maximal response) values. Raw plate reads for each titration point were normalized relative to positive control ([…], 100% inhibition) and DMSO-only wells (basal, 0%). REFERENCES: Inglese J, Shamu CE and Guy RK, Reporting data from high throughput screening of small molecule libraries, Nature Chemical Biology, 2007, 3(8): 438-441. doi.org/10.1038/nchembio0807-438.

Row | SMILES | Potency
1 | Nc1ccc2c(c1)CN1C(=O)c3ccccc3C1=N2 | inactive
2 | CC(O)c1cc(C(=O)N[C@@H](C)Cn2ccc(-c3ccc(C#N)c(Cl)c3)n2)n[nH]1 (stereo not given in full) | inactive
3 | Nc1nccc(-c2c(-c3ccc(F)cc3)ncn2C2CCCCC2)n1 | inactive
4 | C[C@@H](c1ccc2nccn2c1)n1nnc2ncc(-c3cnn(C)c3)nc21 | inactive
5 | O=C(C1CCCCC1)N1CC(=O)N2CCCc3ccccc3C2C1 (stereo not given) | 29.1 µM (active)
6 | COc1ccc(S(=O)(=O)NCc2ccc(C(=O)NCCc3ccc(Cl)cn3)cc2)cc1 | inactive
7 | CCc1cc(Nc2nccc(-c3c(-c4ccc(OC)c(C(=O)Nc5c(F)cccc5F)c4)nc4ccccn34)n2)c(OC)cc1N1CCC(N2CCN(S(C)(=O)=O)CC2)CC1 | inactive
8 | Cc1cnc(Nc2ccc(F)cc2Cl)nc1-c1c[nH]c(C(=O)NC(CO)c2cccc(Cl)c2)c1 (stereo not given) | 8.91 µM (active)
9 | OCCOc1ccc(/C(=C(/CCCl)c2ccccc2)c2ccccc2)cc1 | 25.1 µM (active)
10 | CCCOC(C(=O)OC1CCN(C)CC1)(c1ccccc1)c1ccccc1 | 23.1 µM (active)
11 | COC(=O)N(CC(=O)O)Cc1cccc(OCc2nc(-c3ccc(Cl)cc3)oc2C)c1 | inactive
12 | O=C1Nc2ccccc2C1(c1ccc(O)cc1)c1ccc(O)cc1 | inactive
13 | NC(=O)c1ccc2nc(-c3ccc(C4(N)CCC4)cc3)c(-c3ccccc3)n2n1 | 6.31 µM (active)
14 | CC(=O)NCC(=O)N1[C@@H]2CC[C@H]1c1ccc(Nc3ncc(C(F)(F)F)c(NC4CCC4)n3)cc12 | 4.47 µM (active)
15 | O=C1NCN(c2ccccc2)C12CCN(CCCC(c1ccc(F)cc1)c1ccc(F)cc1)CC2 | 3.26 µM (active)
16 | Nc1ncnc2c1c(COc1cccc(Cl)c1)nn2C1CCOCC1 | inactive
17 | CN1CCN(C2=Nc3cc(F)ccc3Cc3ccccc32)CC1 | inactive
18 | COc1ccc([C@@H]2Sc3ccccc3NC(=O)[C@@H]2O)cc1 | 23.1 µM (active)
19 | COc1ccc(/C=C/C(=O)c2ccc(OC)cc2OC)cc1 | 9.2 µM (active)
20 | CCCCC(CC)CN1CN(CC(CC)CCCC)CC(C)(N)C1 (stereo not given) | inactive

Row | SMILES | Potency
21 | Cn1ncnc1[C@H]1c2n[nH]c(=O)c3cc(F)cc(c23)N[C@@H]1c1ccc(F)cc1 | inactive
22 | CS[C@H]1SC[C@@H]2C(=O)N(C)[C@H](C(C)C)C(=O)OC[C@H](NC(=O)c3cnc4ccccc4n3)C(=O)N[C@H](C)C(=O)N(C)[C@H]1C(=O)N(C)[C@H](C(C)C)C(=O)OC[C@H](NC(=O)c1cnc3ccccc3n1)C(=O)N[C@H](C)C(=O)N2C | 0.1 µM (active)
23 | C[C@H](N)C(=O)N[C@@H](C)C(=O)NC1[C@H]2CN(c3nc4c(cc3F)c(=O)c(C(=O)O)cn4-c3ccc(F)cc3F)C[C@@H]12 (stereo not given in full) | inactive
24 | N[C@H](C(=O)O)[C@@H](O)c1ccc(O)c(O)c1 | inactive
25 | O=C(Nc1ccc(S(=O)(=O)N2CCOCC2)cc1)c1cc(Cl)ccc1NS(=O)(=O)c1ccc(Cl)s1 | 20.6 µM (active) and 25.1 µM (active)
26 | C[C@H]1CN(C2COC2)CCN1c1ccc(Nc2cc(-c3ccnc(N4CCn5c(cc6c5CC(C)(C)C6)C4=O)c3CO)cn(C)c2=O)nc1 | inactive
27 | CC1(COc2ccc(CC3SC(=O)NC3=O)cc2)CCCCC1 (stereo not given) | 16.4 µM (active)
28 | CC(=C(CCOC(=O)C(C)C)SSC(CCOC(=O)C(C)C)=C(C)N(C=O)Cc1cnc(C)nc1N)N(C=O)Cc1cnc(C)nc1N | inactive
29 | CN(C)CCOC(c1ccccc1)c1ccc(Br)cc1 (stereo not given) | 13 µM (active)
30 | Cc1ccc(NC(=O)c2ccc(CN3CCN(C)CC3)cc2)cc1Nc1nccc(-c2cccnc2)n1 | 25.1 µM (active)
31 | CN(C(=O)CCCOc1ccc2[nH]c(=O)ccc2c1)C1CCCCC1 | inactive
32 | OC(CCN1CCCCC1)(c1ccccc1)C1CCCCC1 (stereo not given) | 4.61 µM (active)
33 | C=CC[N+]1([C@H]2C[C@H]3[C@@H]4CC[C@H]5C[C@H](O)[C@@H](N6CCOCC6)C[C@]5(C)[C@H]4CC[C@]3(C)[C@H]2OC(C)=O)CCCC1 | inactive
34 | COc1ccc2cc(CCC(C)=O)ccc2c1 | inactive
35 | NNC(=O)CP(=O)(c1ccccc1)c1ccccc1 | 16.4 µM (active)
36 | O=C(Cc1ccccc1)Nc1nnc(CCSCCc2nnc(NC(=O)Cc3ccccc3)s2)s1 | inactive
37 | CCCSS/C(CCO)=C(\C)N(C=O)Cc1cnc(C)nc1N | 9.2 µM (active)
38 | NC(=S)N/N=C/c1ncccc1N | inactive
39 | Nc1nc2ccccc2n1Cc1ccc(F)cc1 | inactive
40 | CCC(=O)Oc1ccc2c(c1)CC[C@@H]1[C@@H]2CC[C@@]2(C)[C@H]1C[C@@H](OC(=O)CC)[C@@H]2OC(=O)CC | inactive
